# Test results taken from the supplement of paper PMC8728848.
# Only a selection was taken, and the strongest signals are over-represented in it overall.
# B1: SP16664B-bot-474-25-474 (Bacteroides ovatus) (protein)
# chain: CEEDIEIGNKIDESSYLASTQLSGLLLDENTNKNSSVIELRNNEYSTNVVFRLSKLPQKGVDVQIAVEESYAAIYNTIHETDFEVFPAANVKIANNGTFVLAPDDKVTPSVKVTLTAFDGMEEDKTYIVPLTVTSSTEGVTFTETSKHMVLLVQDYRNKPNTNKGEDAVQTVLYFEVNDTNPLNALEFLTESGKYFFDHIVLFAANINWDPEKQRVYLANNENVQFLLDNNDKYLQPLRKAGMKIIISILGNHDEAGVAQLSDMGAREFARELAAYCRAYNLDGVAFDDEYSNSPDLSNPWLASPSAYAGSRLMYECKAVMPEKIVSLYNLGNMYSSSLQVIDGIEPGQYCDYAVADYGGAAGPGTGMTLKQCAGMSIELRRGSGNSSESTARSRKEAGYGYYMFFALDPSLYGSQVYRCQSVCKGLYDETLVYPSYYYKKNSTEREAIN
# B2: PhoSpL (Pholiota squarrosa) (peptide)
# chain: APVPVTKLVCDGDTYKCTAYLDFGDGRWVAQWDTNVFHTG
# How the values were obtained:
# Experiment in all cases: glycan array binding signal (z-score within array); higher = stronger binding
# Settings in all cases: glycan notation: IUPAC condensed, linker removed
# [1] = target: Neu5Ac(a2-3)Gal(b1-4)GlcNAc(b1-6)GalNAc
# In short: (§1)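 From the Consortium for Functional Glycomics database, 3228 arrays were curated, keeping only those whose protein sequence was available. Binding is given as a within-array Z-score averaged across arrays sharing a protein sequence and across linkers. Negative Z-scores can be read as non-binding.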
# [2] = target: Neu5Ac(a2-3)Gal(b1-4)GlcNAc(b1-6)[Gal(b1-3)]GalNAc
# In short: as §1
# [3] = target: Neu5Ac(a2-3)[GalNAc(b1-4)]Gal(b1-4)GlcNAc
# In short: as §1
# [4] = target: Neu5Ac(a2-3)[GalNAc(b1-4)]Gal(b1-4)GlcNAc(b1-3)GalNAc
# In short: as §1
# [5] = target: Neu5Ac(a2-6)Gal(b1-4)GlcNAc(b1-2)Man(a1-3)[Neu5Ac(a2-6)Gal(b1-4)GlcNAc(b1-2)Man(a1-6)]Man(b1-4)GlcNAc(b1-4)GlcNAc
# In short: as §1
# [6] = target: Neu5Ac(a2-6)Gal(b1-4)GlcNAc(b1-3)GalNAc
# In short: as §1
# [7] = target: Neu5Ac(a2-6)Gal(b1-4)GlcNAc(b1-6)[Gal(b1-3)]GalNAc
# In short: as §1
# [8] = target: Neu5Ac9Ac(a2-3)Gal(b1-4)GlcNAc
# In short: as §1
# [9] = target: Neu5Gc(a2-3)Gal(b1-3)[Fuc(a1-4)]GlcNAc
# In short: as §1
# [10] = target: Neu5Gc(a2-3)Gal(b1-4)GlcNAc(b1-3)Gal(b1-4)GlcNAc(b1-2)Man(a1-3)[Neu5Gc(a2-3)Gal(b1-4)GlcNAc(b1-3)Gal(b1-4)GlcNAc(b1-2)Man(a1-6)]Man(b1-4)GlcNAc(b1-4)GlcNAc
# In short: as §1
# [11] = target: Neu5Gc(b2-6)Gal(b1-4)GlcNAc
# In short: as §1
# [12] = target: Fuc(a1-2)Gal(b1-4)GlcNAc(b1-6)GalNAc
# In short: as §1
# [13] = target: Fuc(a1-2)[Gal(a1-4)]Gal(b1-4)GlcNAc
# In short: as §1
# [14] = target: Fuc(a1-2)[GalNAc(a1-3)]Gal
# In short: as §1
# [15] = target: Fuc(a1-2)[GalNAc(a1-3)]Gal(b1-4)GlcNAc(b1-2)Man
# In short: as §1
# Fuc(a1-3)GlcNAc = target: Fuc(a1-3)GlcNAc
# In short: as §1
# [16] = target: Fuc(a1-3)[Gal(b1-4)]GlcNAc(b1-2)Man
# In short: as §1
# [17] = target: Fuc(a1-3)[Gal(b1-4)]GlcNAc(b1-3)Gal(b1-4)[Fuc(a1-3)]GlcNAc(b1-3)Gal(b1-4)[Fuc(a1-3)]GlcNAc
# In short: as §1
# Gal(a1-2)Gal = target: Gal(a1-2)Gal
# In short: as §1
# Gal(a1-3)Gal(b1-4)Glc = target: Gal(a1-3)Gal(b1-4)Glc
# In short: as §1
# [18] = target: Gal(b1-3)GlcNAc(b1-2)Man(a1-3)[Gal(b1-3)GlcNAc(b1-2)Man(a1-6)]Man(b1-4)GlcNAc(b1-4)[Fuc(a1-6)]GlcNAc
# In short: as §1
# [19] = target: Gal(b1-3)[Fuc(a1-4)]GlcNAc(b1-3)Gal(b1-4)[Fuc(a1-3)]GlcNAc
# In short: as §1
# [20] = target: Gal(b1-4)GlcNAc(b1-2)Man(a1-3)[Gal(b1-4)GlcNAc(b1-2)Man(a1-6)]Man(b1-4)GlcNAc(b1-4)[Fuc(a1-6)]GlcNAc
# In short: as §1
# [21] = target: Gal(b1-4)GlcNAc(b1-2)[Gal(b1-4)GlcNAc(b1-6)]Man(a1-6)[Gal(b1-4)GlcNAc(b1-2)Man(a1-3)]Man(b1-4)GlcNAc(b1-4)[Fuc(a1-6)]GlcNAc
# In short: as §1
# [22] = target: Gal(b1-4)GlcNAc(b1-3)Gal(b1-3)GlcNAc
# In short: as §1
# [23] = target: Gal(b1-4)GlcNAc(b1-3)Gal(b1-4)GlcNAc(b1-2)Man(a1-3)[Gal(b1-4)GlcNAc(b1-3)Gal(b1-4)GlcNAc(b1-2)Man(a1-6)]Man(b1-4)GlcNAc(b1-4)[Fuc(a1-6)]GlcNAc
# In short: as §1
# [24] = target: Gal(b1-4)GlcNAc(b1-3)Gal(b1-4)GlcNAc(b1-3)Gal(b1-4)GlcNAc
# In short: as §1
# [25] = target: Gal(b1-4)GlcNAc(b1-3)Gal(b1-4)GlcNAc(b1-3)Gal(b1-4)GlcNAc(b1-3)Gal(b1-4)GlcNAc(b1-3)Gal(b1-4)GlcNAc(b1-2)Man(a1-3)[Gal(b1-4)GlcNAc(b1-3)Gal(b1-4)GlcNAc(b1-3)Gal(b1-4)GlcNAc(b1-3)Gal(b1-4)GlcNAc(b1-3)Gal(b1-4)GlcNAc(b1-2)Man(a1-6)]Man(b1-4)GlcNAc(b1-4)[Fuc(a1-6)]GlcNAc
# In short: as §1
# [26] = target: Gal(b1-4)GlcNAc(b1-3)GalNAc
# In short: as §1
# Gal(b1-4)GlcNAc6P = target: Gal(b1-4)GlcNAc6P
# In short: as §1
# [27] = target: GalNAc(a1-3)GalNAc(b1-3)Gal(a1-4)Gal(b1-4)GlcNAc
# In short: as §1
# [28] = target: GalNAc(b1-3)Gal(a1-4)Gal(b1-4)GlcNAc
# In short: as §1
# [29] = target: GalNAc(b1-4)GlcNAc(b1-2)Man(a1-3)[GalNAc(b1-4)GlcNAc(b1-2)Man(a1-6)]Man(b1-4)GlcNAc(b1-4)GlcNAc
# In short: as §1
# [30] = target: GlcA3S(b1-3)Gal(b1-4)GlcNAc(b1-2)Man
# In short: as §1
# [31] = target: GlcNAc(a1-4)Gal(b1-3)GlcNAc
# In short: as §1
# [32] = target: GlcNAc(b1-2)Man(a1-3)[GlcNAc(b1-2)Man(a1-6)]Man(b1-4)GlcNAc(b1-4)GlcNAc
# In short: as §1
# [33] = target: GlcNAc(b1-2)Man(a1-3)[GlcNAc(b1-2)Man(a1-6)]Man(b1-4)GlcNAc(b1-4)[Fuc(a1-6)]GlcNAc
# In short: as §1
# [34] = target: GlcNAc(b1-2)[GlcNAc(b1-4)]Man(a1-3)[GlcNAc(b1-4)][GlcNAc(b1-2)Man(a1-6)]Man(b1-4)GlcNAc(b1-4)GlcNAc
# In short: as §1
# [35] = target: GlcNAc(b1-2)[GlcNAc(b1-6)]Man(a1-6)[GlcNAc(b1-2)Man(a1-3)]Man(b1-4)GlcNAc(b1-4)[Fuc(a1-6)]GlcNAc
# In short: as §1
# [36] = target: GlcNAc(b1-3)Gal(b1-4)GlcNAc(b1-2)Man(a1-3)[GlcNAc(b1-3)Gal(b1-4)GlcNAc(b1-2)Man(a1-6)]Man(b1-4)GlcNAc(b1-4)[Fuc(a1-6)]GlcNAc
# In short: as §1
# [37] = target: GlcNAc(b1-3)Gal(b1-4)GlcNAc(b1-3)Gal(b1-4)GlcNAc(b1-2)Man(a1-3)[GlcNAc(b1-3)Gal(b1-4)GlcNAc(b1-3)Gal(b1-4)GlcNAc(b1-2)Man(a1-6)]Man(b1-4)GlcNAc(b1-4)[Fuc(a1-6)]GlcNAc
# In short: as §1
binder,measurement,setting,value
B1,glycan array binding signal (z-score),[1],-0.362
same,glycan array binding signal (z-score),[2],-0.456
same,glycan array binding signal (z-score),[3],-0.21
same,glycan array binding signal (z-score),[4],0.051
same,glycan array binding signal (z-score),[5],-0.081
same,glycan array binding signal (z-score),[6],-0.034
same,glycan array binding signal (z-score),[7],-0.15
same,glycan array binding signal (z-score),[8],-0.181
same,glycan array binding signal (z-score),[9],-0.071
same,glycan array binding signal (z-score),[10],-0.304
same,glycan array binding signal (z-score),[11],0.041
B2,glycan array binding signal (z-score),[12],-0.46
same,glycan array binding signal (z-score),[13],0.637
same,glycan array binding signal (z-score),[14],-0.032
same,glycan array binding signal (z-score),[15],0.067
same,glycan array binding signal (z-score),Fuc(a1-3)GlcNAc,-0.427
same,glycan array binding signal (z-score),[16],-0.336
same,glycan array binding signal (z-score),[17],-0.179
same,glycan array binding signal (z-score),Gal(a1-2)Gal,-0.168
same,glycan array binding signal (z-score),Gal(a1-3)Gal(b1-4)Glc,0.101
same,glycan array binding signal (z-score),[18],6.05
same,glycan array binding signal (z-score),[19],-0.256
same,glycan array binding signal (z-score),[20],13.4
same,glycan array binding signal (z-score),[21],8.42
same,glycan array binding signal (z-score),[22],0.027
same,glycan array binding signal (z-score),[23],1.94
same,glycan array binding signal (z-score),[24],-0.517
same,glycan array binding signal (z-score),[25],0.488
same,glycan array binding signal (z-score),[26],-0.135
same,glycan array binding signal (z-score),Gal(b1-4)GlcNAc6P,-0.747
same,glycan array binding signal (z-score),[27],0.539
same,glycan array binding signal (z-score),[28],0.249
same,glycan array binding signal (z-score),[29],1.41
same,glycan array binding signal (z-score),[30],-0.16
same,glycan array binding signal (z-score),[31],-0.307
same,glycan array binding signal (z-score),[32],-0.238
same,glycan array binding signal (z-score),[33],4.77
same,glycan array binding signal (z-score),[34],-0.113
same,glycan array binding signal (z-score),[35],4.35
same,glycan array binding signal (z-score),[36],2.47
same,glycan array binding signal (z-score),[37],1.44
